Assay outcomes (PubChem)
In the library only some 1.2% were active in any assay of this set; here they are far more common.
TRPV1 ag: human TRPV1 agonism. Q8NER1. TRPV1-expressing cells, Fluo-8 calcium influx, agonist mode. activation, % at 8.33 µM. 320,000 tested, 0.19% active; in the data active means activation above about 80%; inconclusive means between about 30% and that limit; further: 0% is about no effect
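Fluo-8 calcium influx in TRPV1-expressing cells, kinetic read (ex 480/em 520 nm). Compound added and read 3 min for agonist activity, followed by capsaicin at EC20 final and 2 min further read for enhancement.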
KCNH2 3.1 inh: blocks the human KCNH2 3.1 channel isoform; U2OS KCNH2 3.1, thallium flux FluxOr; active compounds read low; activity change, % (tested at about 1.8 µM); AID 720553; 340,000 tested, 0.95% active;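 active means maximum activity change below -70%; inconclusive means maximum activity change from -70% to -50%; inactive means maximum activity change above -50%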;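 further: thallium influx rate constant from kinetic fluorescence after stimulation buffer; on the % scale 0 is the no-effect control and ±100 the full control effect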
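U2OS cells transduced with KCNH2 3.1 mutant virus (1.77 x 10^8 /mL, 4 h), plated overnight at 37 C, loaded 45 min with FluxOr dye plus Red40 quencher. Thallium flux rate constant from kinetic reads after stimulation buffer, normalised to controls.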
TRPV1 PAM: potentiators of human vanilloid receptor 1 (TRPV1) | Q8NER1 | TRPV1-expressing cells, Fluo-8 calcium influx, capsaicin EC20 potentiation | potentiation, % at 8.33 µM | 320,000 tested, 0.02% active | AID 540277; in the data active means potentiation above about 80%; inconclusive means between about 30% and that limit; further: 0% is about no effect
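Cells expressing TRPV1 were dye-loaded with Fluo-8 and read kinetically: 10 s baseline, 3 min after compound (agonist portion), then 2 min after EC20 capsaicin (allosteric enhancer portion). Calcium-bound dye fluorescence at 480/520 nm.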
hERG WT inh: KCNH2 (human, wildtype) channel inhibition; Q12809; U2OS, BacMam KCNH2, thallium flux FluxOr; active compounds read low; activity change, % at 1.84 µM; 340,000 tested, 0.37% active; AID 720551;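 active means maximum activity change below -70%; inconclusive means maximum activity change between -70% and -50%; inactive means maximum activity change above -50%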; further: on the % scale 0 is the no-effect control and ±100 the full control effect
Target sequence (Q12809 whole entry, looked up): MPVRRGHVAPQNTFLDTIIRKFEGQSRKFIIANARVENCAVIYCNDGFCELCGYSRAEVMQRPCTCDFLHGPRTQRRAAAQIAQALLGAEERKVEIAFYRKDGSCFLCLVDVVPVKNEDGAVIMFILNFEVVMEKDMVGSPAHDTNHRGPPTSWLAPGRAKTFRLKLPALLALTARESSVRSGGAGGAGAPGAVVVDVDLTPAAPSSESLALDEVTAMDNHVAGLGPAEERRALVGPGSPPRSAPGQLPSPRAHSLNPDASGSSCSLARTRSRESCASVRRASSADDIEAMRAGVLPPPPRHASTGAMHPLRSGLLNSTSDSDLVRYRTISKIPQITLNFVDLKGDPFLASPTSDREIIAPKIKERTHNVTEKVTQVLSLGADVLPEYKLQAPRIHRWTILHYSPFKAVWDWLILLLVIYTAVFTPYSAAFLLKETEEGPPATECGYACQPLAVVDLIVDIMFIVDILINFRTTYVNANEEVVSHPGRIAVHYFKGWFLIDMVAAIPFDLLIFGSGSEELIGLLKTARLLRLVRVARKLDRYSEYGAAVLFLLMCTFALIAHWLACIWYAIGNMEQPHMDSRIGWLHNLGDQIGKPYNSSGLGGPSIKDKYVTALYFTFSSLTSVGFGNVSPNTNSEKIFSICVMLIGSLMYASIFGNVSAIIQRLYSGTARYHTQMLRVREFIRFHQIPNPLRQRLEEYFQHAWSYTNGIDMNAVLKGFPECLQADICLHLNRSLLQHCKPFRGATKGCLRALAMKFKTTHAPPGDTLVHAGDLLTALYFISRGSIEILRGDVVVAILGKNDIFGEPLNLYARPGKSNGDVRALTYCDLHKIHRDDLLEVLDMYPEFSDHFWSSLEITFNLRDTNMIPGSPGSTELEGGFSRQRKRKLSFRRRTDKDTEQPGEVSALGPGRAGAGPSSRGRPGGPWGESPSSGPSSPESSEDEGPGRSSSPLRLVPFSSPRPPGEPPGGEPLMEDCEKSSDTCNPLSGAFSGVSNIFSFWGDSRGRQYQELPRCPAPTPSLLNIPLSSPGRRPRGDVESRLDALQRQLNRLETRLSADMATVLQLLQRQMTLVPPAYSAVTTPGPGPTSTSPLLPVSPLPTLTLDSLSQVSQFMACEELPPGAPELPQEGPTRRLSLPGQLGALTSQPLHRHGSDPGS
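U2OS cells were transduced with wild-type KCNH2 virus (2.03 x 10^8 / mL) for 4 h at room temperature, then cultured overnight at 37 C. Thallium flux was read with FluxOr dye. Rate constants were normalized to DMSO controls.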
An asterisk follows results filed as active; i = inactive; ? = inconclusive; . = no result given.

SMILES	TRPV1 ag	KCNH2 3.1 inh	TRPV1 PAM	hERG WT inh
O=C(C1=NOC(CNc2ncc(C(F)(F)F)cc2Cl)C1)N1CCOCC1 (stereo not drawn)	121*	7	-9	i
COc1ccc(NC(=O)c2cc(-c3ccccc3)on2)cc1OC	2	-76*	7	4
CCN1C[C@@H]2[C@@H]3C(=O)N(C)C(=O)[C@@H]3[C@](Cc3ccccc3)(C1=O)N2C(=O)c1ccc(Cl)cc1	.	1	.	-2
S=c1nc(Cc2ccc(Cl)cc2)[nH]c2ccccc12	1	2	6	-150*
O=C(N/N=C/c1sc(N2CCOCC2)nc1-c1ccccc1)c1ccccc1F	-2	-4	-4	0
COC(=O)c1ccc(C(=O)OC)c(NC(=O)CN(c2ccc3c(c2)OCO3)S(C)(=O)=O)c1	0	-132*	2	-9
Cc1ccc(OCC(=O)N2N=C(c3ccc(Cl)cc3)CC2c2ccco2)c([N+](=O)[O-])n1 (stereo not drawn)	1	-91*	-19	-72*
CCCCCCCSc1ncnc2[nH]ncc12	.	9	.	-1
Cn1c(CCN2CCN(c3ccccn3)CC2)nc2cc(NS(=O)(=O)c3ccc(Cl)cc3)ccc21	2	-104*	27	-80*
COc1ccc2[nH]c3c(c2c1)CCN1C(=O)C(CC(=O)NCCC2=CCCCC2)C[C@H](C(=O)N2CCCCC2)[C@@]31C (stereo partly drawn)	.	1	.	3
CC1(C2CC2)NC(=O)N(CC(=O)Nc2ccc(C(F)(F)F)cc2)C1=O (stereo not drawn)	10	-16	-2	5
CCCN1CCC(=O)N([C@H](CSc2ccc(C)cc2)c2ccccc2)CC1	15	.	-18	.
O=C1CCN(CCc2ccccc2)CCN1[C@H](CSc1ccccc1)c1ccccc1	23	-101*	-2	-134*
Cc1ccc(C)c(S(=O)(=O)c2c[nH]c(=S)[nH]c2=O)c1	-3	-82*	4	-30
COc1ccc(C(=O)CN2C3=NCCCN3c3ccccc32)cc1OC	1	-42	4	5
COc1ccc(N2CCN(C(=O)c3ccc(CNS(=O)(=O)c4ccc(C)cc4)cc3)CC2)cc1	-1	-3	6	10
Cc1ccc(SC[C@H](Cc2ccccc2)N2CC[C@@H](C)CCC2=O)cc1	?	-126*	-23	-1
OCCN1CCN(c2nc(NCc3ccco3)c3ccccc3n2)CC1	-6	-19	8	18
S=c1[nH]cnc2scc(-c3ccc(Br)cc3)c12	-4	0	-12	-84*
COc1ccc(S(=O)(=O)NC(C(=O)OCC(=O)Nc2ccc(N3CCOCC3)cc2)C(C)C)cc1 (stereo not drawn)	.	11	.	12
COc1ccc(NC(=O)CN2CCN(c3ccccn3)CC2)cc1Cl	13	-1	25	3
CCOC(=O)C1=CN(CC)S(=O)(=O)NC1CC (stereo not drawn)	.	7	.	-5
Cc1ccc(Nc2nc(N)nc(CN3CCN(Cc4ccc5c(c4)OCO5)CC3)n2)c(C)c1	3	?	3	7
C[C@H](CO)N1C[C@H](C)[C@@H](CN(C)C(=O)Nc2ccccc2)Oc2c(NC(=O)C3CCCCC3)cccc2C1=O	.	24	.	-1
O=C(CCNS(=O)(=O)c1ccc(Br)cc1)NNC(=O)C1COc2ccccc2O1 (stereo not drawn)	.	6	.	-9
SMILES	TRPV1 ag	KCNH2 3.1 inh	TRPV1 PAM	hERG WT inh
Cc1cc(C)cc(-n2nnc(C(=O)NCc3ccccc3)c2N)c1	1	-16	11	-7
COC(=O)c1cc(S(=O)(=O)N(C)C2CCCCC2)cn1C	4	2	1	-1
Cc1cccc(-c2cc3nc4c(c(NCc5ccco5)n3n2)CCCC4)c1	?	-83*	-31	?
CC(C)CNC(=O)c1ccccc1C(=O)NC1(C(=O)NCC(C)C)CCCC1	.	-8	.	-10
COc1ccc(-c2nc3ccccn3c2NCc2ccc3c(c2)OCO3)cc1	?	-23	-11	7
CCC/C=C/c1ccc(CN2C(CC(C)C)C(=O)N(Cc3cn(CC4CCCCC4)nn3)CCS2(=O)=O)cc1 (stereo not drawn)	.	1	.	-5
CCN(CC)C(=O)c1cn(C)c(=O)c2cc(OC)c(OC)cc12	2	-198*	-1	4
Fc1ccc(-n2cc(CNCCc3cccnc3)c(-c3ccccc3Cl)n2)cc1	23	-74*	-12	70
COc1ccc(CN(C2CCCC2)S(=O)(=O)c2ccc(-n3cnnn3)cc2)cc1	18	-71*	3	-39
CSC[C@H]1CN(c2ccccc2)C(=O)[C@@H]1CC(=O)Nc1ccccc1	.	3	.	-3
Cc1cccc(NC(=O)Nc2ccc(Oc3c(F)c(F)c(F)c(F)c3F)cc2)c1	-3	-5	-9	-11
Cn1c(N)c(C(=O)COC(=O)c2ccccc2C(=O)c2ccccc2)c(=O)n(C)c1=O	-1	-26	7	-4
CCOC(=O)C1(CCc2ccccc2)CCN(Cc2ccc(O)cc2)CC1	26	-116*	-47	-113*
CCOc1cccc2cc(C(=O)NCc3ccc(C)cc3)c(=N)oc12	-5	-208*	4	-6
C[C@@]12C(=O)Nc3ccc(Br)cc3C(=O)N1[C@H]1c3cc(Cl)ccc3OC[C@@H]1[C@@H]2c1ccccc1	5	-74*	-41	-3
COc1ccc(CCN(C)Cc2ccc(OCc3ccccc3)c(OC)c2)cc1OC	2	-79*	6	14
OCC1(CCOc2ccccc2)CCN(CC2=Cc3cc(Cl)ccc3OC2)CC1	2	-72*	-5	-33
C[C@@H](NC(=O)c1[nH]cnc1C(=O)Nc1ccccc1F)c1ccccc1	.	-12	.	-3
COc1ccc(-c2nc(-c3ccc(NC(=O)c4ccncc4)cc3)no2)cc1OC	-1	-6	7	-8
CN(C)C(CNC(C(=O)Nc1ccc([N+](=O)[O-])cc1Br)c1ccccc1)c1ccccc1 (stereo not drawn)	1	-85*	-2	-24
O=C(CCCl)Nc1cccc2cccnc12	-4	.	29	.
COc1ccc(C)cc1NC(=O)CCN1CCN(C/C=C/c2ccccc2)CC1	6	-99*	-8	?
COc1ccc2cc(/C(C)=N/NC(=O)c3cc(C)oc3C)ccc2c1	.	-10	.	10
O=S(=O)(c1ccc(F)cc1)N1CCN(CC(O)COCc2cccs2)CC1 (stereo not drawn)	1	-78*	5	1
CC(C)Oc1ccc(S(=O)(=O)N2CCOCC2)cc1NC(=O)c1ccc(Cl)c(S(=O)(=O)N2CCOCC2)c1	.	-4	.	21
SMILES	TRPV1 ag	KCNH2 3.1 inh	TRPV1 PAM	hERG WT inh
C[C@H](CO)N1C[C@H](C)[C@@H](CN(C)S(=O)(=O)c2cn(C)cn2)Oc2c(NC(=O)Nc3ccc4c(c3)OCO4)cccc2C1=O	.	-123*	.	-4
Cc1ccc(-c2cc(C(=O)Nc3cc(C)ccc3C)[nH]n2)c(O)c1	-3	-23	?	-6
CCCCNC(=S)N(Cc1c(C)noc1C)c1ccccc1	?	-117*	-36	12
NC(=O)c1ncn([C@@H]2O[C@H](CNCc3cccc(OC4CCCC4)c3)[C@@H](O)[C@H]2O)n1	.	-7	.	-5
CCn1c(=O)c(C(=O)CN(C)Cc2ccc(F)cc2)c(N)n(Cc2ccccc2)c1=O	0	-84*	1	-10
O=C(NNc1cccc(Cl)n1)c1cccnc1Cl	-6	-3	2	.
CC(C)(C)c1ccc(NC(=O)Nc2ccc(OCC(=O)N3CCOCC3)cc2)cc1	-2	-10	1	14
